Molecules are shown by their SMILES. Among all 5,400 compounds or so, about 190 (3.5%) showed an effect of 50% or more. Many of the other results were omitted from the sample, so strong results are more common in it than they were. Residues, ends and D or L forms follow the SMILES beside them. *: point of attachment. NHCH2CH2OH = OCCN*; For = O=C*

This experiment has as its system Vero-E6. The experiment can be described thus: primary screen, phospholipidosis by LipidTOX staining; higher = more effect of the substance. The note with it: 10 µM. In a few lines: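 Single-concentration screen at 10 μM, with DMSO 0.1 v/v % and amiodarone 10 μM as controls. Read-out is LipidTOX Red phospholipid staining, which tolerates aldehyde fixation, in Vero-E6 cells.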
`CN1C2CC[C@@H]1C[C@@H](OC(=O)[C@H](CO)c1ccccc1)C2`: the result_ITMP is recorded as -4.79%. Take `C1CCC(N/C(=N/C23CC4CC(CC(C4)C2)C3)N2CCOCC2)CC1`: the result_ITMP was -0.26%. Then `CCN(CC)CC1CCN(c2ncc3ncnc(Nc4ccc(F)c(Cl)c4)c3n2)CC1`, with 97%; and `CC(N)Cc1cccc(O)c1` (centres unmarked), with -6.46%. Take `CC(C)(CO)[C@@H](O)C(=O)NCCC(=O)[O-]`: the result_ITMP is recorded as 1.43%. Then `C=C1C(=O)O[C@@H]2[C@H]3C(C)=CC[C@@]34O[C@@]4(C)CC[C@@H]12`, with 2.15%. As for `O=C(CN1C2=NCCN2c2ccccc21)c1ccc(-c2ccccc2)cc1`, the result_ITMP came out at 53.9%. As to `O=C1OC2(c3cc(I)c([O-])c(I)c3Oc3c2cc(I)c([O-])c3I)c2c(Cl)c(Cl)c(Cl)c(Cl)c21`, the result_ITMP is listed as -9.57%. Consider `Clc1ccccc1CNC[C@H]1CC[C@H](CNCc2ccccc2Cl)CC1`, for which the result_ITMP is 111%. Then `O=C(CCCN1CCC2(CC1)C(=O)NCN2c1ccccc1)c1ccc(F)cc1`, with 20.3%. To `Cc1ccc(-c2n[nH]c3c2C(c2cccc(O)c2)N(c2ccc(C(=O)O)cc2)C3=O)cc1` (centres unmarked) belongs 0.62%. Then `O=C(NC1CCN(CCCCC2(C(=O)NCC(F)(F)F)c3ccccc3-c3ccccc32)CC1)c1ccccc1-c1ccc(C(F)(F)F)cc1`, with 62.5%; and `C[C@H](Nc1ncnc2[nH]cnc12)c1cc2ccc(F)cc2nc1-c1ccccn1` [R4A_0002240_001 / SPE_K21077415], with -0.96%; and `CN1CC[C@@H]2CN3CCc4cccc(c43)[C@@H]2C1`, with 5.83%.

`CSc1ccc2c(c1)N(CCC1CCCCN1C)c1ccccc1S2` (centres unmarked): the result_ITMP worked out at 68.1%. Then `C[C@@H]1CCC[C@H](C)N1NC(=O)c1ccc(Cl)c(S(N)(=O)=O)c1`, with 3.56%; and `COc1ccc(C(=O)/C(Br)=C/C(=O)[O-])cc1`, with 7.96%; and `CCCCc1nc(Cl)c(C(=O)O)n1Cc1ccc(-c2ccccc2-c2nnn[nH]2)cc1`, with -4.07%.

Regarding `Nc1nc2c(c(N3CCNCC3)n1)CCC1=C2[C@@H]2CCCC[C@@H]2O1`, the result_ITMP came to 70.7%. In the case of `CCn1c(=O)[nH]c2ccccc21`, the result_ITMP is -2.45%. To `CCS(=O)c1nc(-c2cccc(OCc3ccccc3)c2)cc(C(F)(F)F)n1` (centres unmarked) belongs -1.04%; to `Cc1c(Cl)cccc1S(=O)(=O)Nc1nc(NCCc2ccccc2)nc2c1CN(Cc1ccccc1)CC2`, -0.11%; to `CNC(=O)[C@@H](c1ccccc1)N1CCc2cc(OC)c(OC)cc2[C@@H]1CCc1ccc(C(F)(F)F)cc1`, 1.25%.

`CN1CCN(c2ccc(-c3cccc(CN4CCOCC4)c3)cc2NC(=O)c2c[nH]c(=O)cc2C(F)(F)F)CC1`: the result_ITMP was -0.45%. Consider `COc1cc(CN(CCN)C(=O)c2cccs2)ccc1OCc1ccccc1`, for which the result_ITMP was determined as 85.4%. Then `Oc1ncc(F)cn1`, with -8.73%; and `CCNC(=O)CCC(N)C(=O)O` (stereo in doubt), with -4.2%. With `Cc1cc(-c2ccc(/N=N/c3ccc4c(S(=O)(=O)[O-])cc(S(=O)(=O)[O-])c(N)c4c3O)c(C)c2)ccc1/N=N/c1ccc2c(S(=O)(=O)[O-])cc(S(=O)(=O)[O-])c(N)c2c1O`, the result_ITMP is listed as 10.1%.

`CO[C@H]1CC[C@H](N(c2cc(C3=CCCCC3)sc2C(=O)[O-])C(=O)[C@H]2CC[C@H](C)CC2)CC1`: the result_ITMP was found to be -0.87%. For the molecule `CC(=O)O[C@H]1CC[C@@]2(C)C(=CC[C@@H]3[C@@H]2CC[C@]2(C)C(c4cccnc4)=CC[C@@H]32)C1`, the result_ITMP is on record as 2.09%. For the molecule `CN(C(=O)CN1C(=O)COc2cc(Cl)c(Cl)cc21)[C@@H](CN1CCCC1)c1ccc(-c2cccc(C(N)=O)c2)cc1`, the result_ITMP is given as 41.8%.

Take `CC1(C)CCC(C)(C)c2c1cc(C(=O)Nc1cc(F)c(C(=O)O)c(F)c1)c(O)c2Cl`: the result_ITMP is recorded as -2.47%. To `CC(C)c1ccc(C(=O)c2cccs2)c(SCCCCCCCCN(C)C)n1` belongs 77%. As for `CN1[C@@H](CC(=O)c2ccccc2)CCC[C@H]1C[C@H](O)c1ccccc1`, the result_ITMP is listed as 13.8%. In the case of `CN[C@H]1CC[C@@H](c2ccc(Cl)c(Cl)c2)c2ccccc21`, the result_ITMP is 56.1%. Then `CCCCC(CC)CCC(CC(C)C)OS(=O)(=O)[O-]` (centres unmarked), with -1.42%. For the molecule `C=CC(=O)Nc1cccc(Oc2nc(Nc3ccc(N4CCN(C)CC4)cc3)ncc2Cl)c1`, the result_ITMP was determined as 70.5%.

In the case of `O=C(N[C@H]1CN2CCC1CC2)c1cc2cccc(Cl)c2s1`, the result_ITMP is 100%.

In the case of `Clc1ccc(N2CCN(Cc3c[nH]c4ncccc34)CC2)cc1`, the result_ITMP is 1.68%. To `C[C@H](CCC(=O)NCCS(=O)(=O)O)[C@H]1CC[C@H]2[C@@H]3[C@@H](O)C[C@@H]4C[C@H](O)CC[C@]4(C)[C@H]3CC[C@]12C` belongs 3.34%. As for `CC(NCCC(c1ccccc1)c1ccccc1)c1ccccc1` (centres unmarked), the result_ITMP is listed as 43.7%. Then `COc1cc(N)c(Cl)cc1C(=O)OCCN1CCCCC1`, with -1.25%; and `C[C@@H](O)[C@H]1C(=O)N2C(C(=O)[O-])=C(S[C@@H]3CN[C@H](C(=O)Nc4cccc(C(=O)O)c4)C3)[C@H](C)[C@H]12`, with -0.24%; and `CC(C)CC(NC(=O)C(C)NC(=O)CNC(=O)C(NC=O)C(C)C)C(=O)NC(C)C(=O)NC(C(=O)NC(C(=O)NC(C(=O)NC(Cc1c[nH]c2ccccc12)C(=O)NC(CC(C)C)C(=O)NC(Cc1c[nH]c2ccccc12)C(=O)NC(CC(C)C)C(=O)NC(Cc1c[nH]c2ccccc12)C(=O)NC(CC(C)C)C(=O)NC(Cc1c[nH]c2ccccc12)C(=O)NCCO)C(C)C)C(C)C)C(C)C` (centres unmarked) (For-VGALAVVVWLWLWLW-NHCH2CH2OH; configuration not given here), with -8.15%.

For the molecule `CCn1c2ccccc2c2cc(CNC)ccc21`, the result_ITMP came out at 73.3%. For the molecule `C(=C\c1ccccc1)/CN1CCN(CCOC(c2ccccc2)c2ccccc2)CC1`, the result_ITMP is recorded as 7.08%.

On to `CCCCc1oc2ccc(NS(C)(=O)=O)cc2c1C(=O)c1ccc(OCCCN(CCCC)CCCC)cc1`, for which the result_ITMP is reported as 74.9%. To `CCC[C@@H]1C[C@@H](C(=O)N[C@H]([C@H]2O[C@H](SC)[C@H](O)[C@@H](O)[C@H]2O)[C@H](C)O)N(C)C1` belongs -3.49%; to `CCC(C)[C@H]1O[C@]2(C=C[C@@H]1C)C[C@@H]1C[C@@H](C/C=C(\C)[C@@H](OC3C[C@H](OC)C(O[C@H]4C[C@H](OC)[C@@H](O)[C@H](C)O4)[C@H](C)O3)[C@@H](C)/C=C/C=C3\CO[C@@H]4[C@H](O)C(C)=C[C@@H](C(=O)O1)[C@]34O)O2` (some centres unmarked), -3.77%. Then `CNCCCN1c2ccccc2CCc2ccccc21`, with 36.6%; and `Oc1ccc2c3c1OC1C(O)CCC4(O)C(C2)N(CC2CCC2)CCC314` (centres unmarked), with 1.96%. To `N=C(N)SCc1ccc(B(O)O)cc1` belongs -0.1%; to `C=CCc1ccccc1OCC(O)CNC(C)C` (centres unmarked), 12.1%. With `C[C@]12C=CC(=O)C=C1CC[C@@H]1[C@@H]2CC[C@]2(C)OC(=O)CC[C@@H]12`, the result_ITMP is given as -2.34%. On to `c1ccc(CCCN2CCN(CCOC(c3ccccc3)c3ccccc3)CC2)cc1`, for which the result_ITMP is given as 15%. For `Nc1nc(=O)c2c(CCc3ccc(C(=O)N[C@@H](CCC(=O)[O-])C(=O)[O-])cc3)c[nH]c2[nH]1`, the result_ITMP is given as -3.84%. As for `CC(C)Cc1ccc(C(C)C(=O)O)cc1` (centres unmarked) [R4A_0001344_001 / SPE_M64062803], the result_ITMP is given as -5.52%. Consider `CSCC[C@H](NC(=O)[C@H](CC(C)C)NC(=O)CNC(=O)[C@H](Cc1ccccc1)NC(=O)[C@H](Cc1ccccc1)NC(=O)[C@H](CCC(N)=O)NC(=O)[C@H](CCC(N)=O)NC(=O)[C@@H]1CCCN1C(=O)[C@H](CCCCN)NC(=O)[C@@H]1CCCN1C(=O)[C@@H](N)CCCNC(=N)N)C(N)=O`, for which the result_ITMP is -6.88%.

As to `CC(C)Cc1ccc(C(C)C(=O)O)cc1` (centres unmarked) [R4A_0001344_001 / SPE_A17655518], the result_ITMP is -3.6%. `COc1ccccc1N1CCN(CCCCNC(=O)c2ccc3ccccc3c2)CC1`: the result_ITMP stood at 34.4%. As for `CC(=O)NNC(=O)N1Cc2ccccc2Oc2ccc(Cl)cc21`, the result_ITMP is given as -0.36%. Then `CN(C)C/C=C/C(=O)Nc1cc2c(Nc3ccc(F)c(Cl)c3)ncnc2cc1O[C@H]1CCOC1`, with 108%.

With `Cc1cccn2c(=O)c(-c3nn[n-]n3)cnc12`, the result_ITMP was -2.44%. Consider `c1ccc2c(Cc3c[nH]c4ccccc34)c[nH]c2c1`, for which the result_ITMP amounted to -4.8%. Then `Cc1cccn2c(=O)c(/C=C(\C#N)c3nc4ccccc4s3)c(Oc3ccc(F)cc3)nc12`, with -3.48%.

For `Cc1ncc(NC(=O)c2ccc(CN3CCN(C)CC3)c(C(F)(F)F)c2)cc1Nc1nccc(-c2cccnc2)n1`, the result_ITMP came out at 9.33%. Then `O=C([O-])C(O)Cc1ccc(O)c(O)c1` (centres unmarked), with 1.45%; and `C[C@@]1(CO)[C@H](O)CC[C@@]2(C)[C@H]1CC[C@H]1C[C@@H]3C[C@@]12CC[C@]3(O)CO`, with 0.12%.

These data come from PMC13083723 (Patterns, 2026).
